In test [1] the target is Ribosomal protein S6 kinase alpha-1 (Homo sapiens) (UniProt Q15418). The note with it: at 1 µM.
For test [2] the target is unchanged. The note with it: at 10 µM.
Test [3] has as its target Ribosomal protein S6 kinase alpha-3 (Homo sapiens) (UniProt P51812). The note with it: at 1 µM.
Test [4] has the same target. The note with it: at 10 µM.
In test [5] the target is Ribosomal protein S6 kinase alpha-2 (Homo sapiens) (UniProt Q15349). The note with it: at 1 µM.
Test [6] has the same target. The note with it: at 10 µM.
The target in test [7] is Ribosomal protein S6 kinase alpha-6 (Homo sapiens) (UniProt Q9UK32). The note with it: at 1 µM.
The target is the same in test [8]. The note with it: at 10 µM.
The target in test [9] is Mitogen-activated protein kinase 14 (Homo sapiens) (UniProt Q16539). The note with it: at 1 µM.
Test [10] shares this target. The note with it: at 10 µM.

Residual activity data for 17 molecules are collected here from ChEMBL document CHEMBL2218924, “A broad activity screen in support of a chemogenomic map for kinase signalling research and drug discovery” (Biochem J, 2013).

Sequence of Ribosomal protein S6 kinase alpha-3 (Homo sapiens) (P51812 whole entry): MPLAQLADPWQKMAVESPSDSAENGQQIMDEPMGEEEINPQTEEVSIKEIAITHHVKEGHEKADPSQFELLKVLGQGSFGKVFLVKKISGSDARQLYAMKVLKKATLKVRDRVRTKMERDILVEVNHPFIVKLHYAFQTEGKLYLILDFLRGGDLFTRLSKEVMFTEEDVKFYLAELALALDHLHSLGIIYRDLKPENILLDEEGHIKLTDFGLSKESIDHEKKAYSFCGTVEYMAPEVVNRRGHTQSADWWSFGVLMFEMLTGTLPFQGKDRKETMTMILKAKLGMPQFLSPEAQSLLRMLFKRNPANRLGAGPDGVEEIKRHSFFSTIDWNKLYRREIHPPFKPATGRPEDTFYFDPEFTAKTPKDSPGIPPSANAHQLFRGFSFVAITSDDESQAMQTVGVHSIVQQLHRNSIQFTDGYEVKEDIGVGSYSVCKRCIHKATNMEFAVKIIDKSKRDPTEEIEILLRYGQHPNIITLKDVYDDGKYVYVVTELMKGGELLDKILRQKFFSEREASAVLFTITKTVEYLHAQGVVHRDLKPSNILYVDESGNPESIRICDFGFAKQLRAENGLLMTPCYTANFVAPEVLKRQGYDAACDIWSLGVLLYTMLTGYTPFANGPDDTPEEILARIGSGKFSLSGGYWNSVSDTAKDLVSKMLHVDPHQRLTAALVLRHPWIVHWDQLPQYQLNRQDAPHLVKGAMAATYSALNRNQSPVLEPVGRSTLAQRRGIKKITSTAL
Sequence of Ribosomal protein S6 kinase alpha-6 (Homo sapiens) (Q9UK32 whole entry): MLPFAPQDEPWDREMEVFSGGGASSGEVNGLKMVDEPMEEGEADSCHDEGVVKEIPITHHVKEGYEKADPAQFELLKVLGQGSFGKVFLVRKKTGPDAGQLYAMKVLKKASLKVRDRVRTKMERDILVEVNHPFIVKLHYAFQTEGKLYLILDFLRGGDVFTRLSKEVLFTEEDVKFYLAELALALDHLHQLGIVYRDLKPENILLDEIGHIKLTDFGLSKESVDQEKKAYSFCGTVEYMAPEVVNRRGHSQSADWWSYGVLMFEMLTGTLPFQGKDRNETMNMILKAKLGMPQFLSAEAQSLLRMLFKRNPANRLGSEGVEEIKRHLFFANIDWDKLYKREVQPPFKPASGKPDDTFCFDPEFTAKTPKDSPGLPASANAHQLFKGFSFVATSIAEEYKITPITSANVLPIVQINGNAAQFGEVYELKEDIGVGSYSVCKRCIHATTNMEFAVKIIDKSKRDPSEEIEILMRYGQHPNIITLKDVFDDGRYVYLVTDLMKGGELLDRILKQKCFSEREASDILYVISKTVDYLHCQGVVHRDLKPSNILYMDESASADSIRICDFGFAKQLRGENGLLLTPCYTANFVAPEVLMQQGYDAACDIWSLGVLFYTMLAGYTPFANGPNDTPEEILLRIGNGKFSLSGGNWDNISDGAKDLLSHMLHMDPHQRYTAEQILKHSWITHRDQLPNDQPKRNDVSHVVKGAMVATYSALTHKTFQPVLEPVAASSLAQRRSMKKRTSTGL
Sequence of Ribosomal protein S6 kinase alpha-1 (Homo sapiens) (Q15418 whole entry): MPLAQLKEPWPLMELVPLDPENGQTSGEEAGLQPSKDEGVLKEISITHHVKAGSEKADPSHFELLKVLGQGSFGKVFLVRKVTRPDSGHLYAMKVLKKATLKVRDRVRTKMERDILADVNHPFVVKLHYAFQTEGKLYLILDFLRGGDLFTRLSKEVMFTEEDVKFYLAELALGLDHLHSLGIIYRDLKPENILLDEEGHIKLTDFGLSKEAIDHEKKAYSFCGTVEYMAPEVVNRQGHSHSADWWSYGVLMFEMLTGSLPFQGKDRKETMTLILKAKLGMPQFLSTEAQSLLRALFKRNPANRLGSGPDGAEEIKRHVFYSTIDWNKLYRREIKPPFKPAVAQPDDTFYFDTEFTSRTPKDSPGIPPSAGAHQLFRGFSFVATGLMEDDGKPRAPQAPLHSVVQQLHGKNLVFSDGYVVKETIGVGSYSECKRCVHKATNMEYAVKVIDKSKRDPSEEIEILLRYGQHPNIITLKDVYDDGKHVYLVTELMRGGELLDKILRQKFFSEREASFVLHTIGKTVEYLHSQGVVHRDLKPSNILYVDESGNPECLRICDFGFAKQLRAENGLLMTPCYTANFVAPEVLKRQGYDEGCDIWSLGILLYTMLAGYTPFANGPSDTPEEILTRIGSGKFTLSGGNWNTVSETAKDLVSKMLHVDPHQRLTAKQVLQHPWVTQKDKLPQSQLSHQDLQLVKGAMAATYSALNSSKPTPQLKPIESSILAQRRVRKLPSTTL
Sequence of Mitogen-activated protein kinase 14 (Homo sapiens) (Q16539 whole entry): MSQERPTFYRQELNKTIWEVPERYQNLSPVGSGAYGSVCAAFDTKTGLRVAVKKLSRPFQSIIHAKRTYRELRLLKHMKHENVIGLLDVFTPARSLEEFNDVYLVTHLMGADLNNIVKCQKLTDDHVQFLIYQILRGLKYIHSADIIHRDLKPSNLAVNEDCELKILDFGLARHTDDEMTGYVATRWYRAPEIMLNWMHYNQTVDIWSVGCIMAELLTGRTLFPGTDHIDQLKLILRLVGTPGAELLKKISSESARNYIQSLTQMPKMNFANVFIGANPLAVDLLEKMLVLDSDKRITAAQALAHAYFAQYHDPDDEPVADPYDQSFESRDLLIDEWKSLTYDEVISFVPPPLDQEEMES
Sequence of Ribosomal protein S6 kinase alpha-2 (Homo sapiens) (Q15349 whole entry): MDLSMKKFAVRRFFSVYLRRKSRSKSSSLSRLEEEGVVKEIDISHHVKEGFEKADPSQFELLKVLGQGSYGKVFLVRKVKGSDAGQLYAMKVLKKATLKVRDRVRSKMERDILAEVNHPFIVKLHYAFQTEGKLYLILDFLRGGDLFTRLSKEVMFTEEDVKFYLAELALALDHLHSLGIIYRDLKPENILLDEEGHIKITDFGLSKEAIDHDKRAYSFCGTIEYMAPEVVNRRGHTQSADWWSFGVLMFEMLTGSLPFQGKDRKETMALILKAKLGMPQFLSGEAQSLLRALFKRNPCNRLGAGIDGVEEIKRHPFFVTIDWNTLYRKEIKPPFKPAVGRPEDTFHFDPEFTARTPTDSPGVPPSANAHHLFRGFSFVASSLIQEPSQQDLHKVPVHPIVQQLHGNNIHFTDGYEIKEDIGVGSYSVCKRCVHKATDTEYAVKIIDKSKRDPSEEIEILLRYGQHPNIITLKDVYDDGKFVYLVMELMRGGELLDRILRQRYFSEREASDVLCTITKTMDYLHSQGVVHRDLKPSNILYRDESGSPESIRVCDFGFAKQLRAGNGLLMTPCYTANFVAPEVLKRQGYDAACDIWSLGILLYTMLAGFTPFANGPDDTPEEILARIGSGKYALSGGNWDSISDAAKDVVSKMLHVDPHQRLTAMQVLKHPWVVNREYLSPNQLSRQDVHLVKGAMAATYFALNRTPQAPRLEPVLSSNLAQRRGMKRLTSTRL

`Cn1cc(/C=C2\C(=O)Nc3ccc(S(N)(=O)=O)cc32)c2ccccc21`: the residual activity came out at 9% in test [1]; 6% in [2]; 9% in test [3]; 1% in test [4]; 4% in [5]; 0% in test [6]. The residual activity in test [7] is 21%; in test [8] it was 10%; in [9], 94%; in test [10], 96%.
`CO[C@H]1[C@@H](OC)C[C@H](C)[C@@H](OC)C2=CC(=O)C=C(NC(=O)/C(C)=C/C=C/[C@H](OC)[C@@H](OC(N)=O)/C(C)=C/[C@@H]1C)C2=O`: the residual activity in test [1] was found to be 115%; in [2] it was 84%; in test [3] it was 50%; in test [4], 36%; in test [5], 93%; in test [6] it was 104%. For the same molecule, the figures for the residual activity in test [7] and in test [8] were 113% and 91%, respectively.
As for `Oc1n[nH]c2nnc(-c3c(-c4ccccc4)nn4ccccc34)cc12`, the residual activity in test [1] came to 114%; in [2], 111%; in [3], 96%; in [4] it was 86%; in test [5], 90%; in test [6], 78%. Further, the residual activity was found to be 91% in [7], 106% in [8], 93% in test [9] and 85% in [10].
Turning to `Nc1cccc(-c2cc3c(Oc4cccc(O)c4)ncnc3[nH]2)c1`, the residual activity in test [1] worked out at 97%; in test [2] it was 68%; in test [3] it was 68%; in test [4], 32%; in test [5] it was 76%; in test [6], 27%. Besides, the residual activity in [7] worked out at 56%; in [8], 41%; in test [9], 54%; in test [10], 11%.
`Nc1n[nH]c2nnc(-c3c(-c4ccccc4)nn4ccccc34)cc12`: the residual activity was 108% in [1]; 93% in test [2]; 111% in test [3]; 96% in [4]; 90% in test [5]; 68% in test [6]. Moreover, the residual activity was 102% in [7], 88% in test [8], 78% in test [9] and 33% in test [10].
Turning to `COc1ccc(CNc2nc(N(CCO)CCO)nc3c2ncn3C(C)C)cc1`, the residual activity in [1] turned out to be 90%; in test [2], 59%; in [3] it was 31%; in test [4] it was 22%; in test [5], 11%; in [6], 5%. Further, the residual activity in test [7] was found to be 84%; in test [8], 56%; in test [9], 96%; in [10] it was 89%.
For the molecule `CCOc1cc2ncnc(Nc3cccc(Br)c3)c2cc1OCC`, the residual activity worked out at 100% in test [1]; 72% in test [2]; 102% in [3]; 40% in [4]; 90% in test [5]; 48% in test [6]. Moreover, the residual activity in test [7] is 92%; in [8], 46%; in test [9], 57%; in test [10], 13%.
Take `O=Nc1c(-c2c(O)[nH]c3ccccc23)[nH]c2ccccc12`: the residual activity in [1] stood at 40%; in test [2], 6%; in test [3], 50%; in [4], 7%; in [5] it was 19%; in test [6], 4%. The residual activity in [7] came to 20%; in test [8] it was 12%; in test [9], 94%; in [10] it was 78%.
As for `O=c1cc(-c2cccc3c2Sc2ccccc2S3)oc(N2CCOCC2)c1`, the residual activity in test [1] was 87%; in test [2] it was 94%; in test [3] it was 106%; in test [4], 93%; in [5], 98%; in test [6] it was 99%. For the same molecule, the residual activity in [7] was determined as 96%; in test [8] it was 87%; in [9], 103%; in [10] it was 99%.
With `CC(C)n1cnc2/c(=N/c3cccc(Cl)c3)nc(NCCO)[nH]c21`, the residual activity in test [1] turned out to be 50%; in [2], 22%; in [3], 15%; in [4] it was 6%; in test [5], 6%; in [6], 2%. The residual activity is 34% in [7], 21% in test [8], 84% in [9] and 74% in [10].
As for `CN(C)c1ccc(/C=C2\C(=O)Nc3ccccc32)cc1`, the residual activity in test [1] is 66%; in test [2] it was 34%; in [3] it was 47%; in [4], 16%; in test [5] it was 74%; in test [6], 25%. Besides, the residual activity in test [7] stood at 91%; in test [8], 40%; in test [9], 102%; in [10], 106%.
Consider `Cc1ccc(S(=O)(=O)/C=C/C#N)cc1`, for which the residual activity worked out at 94% in test [1]; 121% in [2]; 116% in test [3]; 120% in test [4]; 102% in test [5]; 109% in test [6]. Moreover, the residual activity in test [7] was found to be 74%; in test [8], 112%; in test [9], 94%; in test [10], 97%.
With `CC(C)n1cnc2c(NCc3ccccc3)nc(NCCCO)nc21`, the residual activity in [1] is 102%; in test [2], 82%; in [3], 101%; in test [4], 87%; in [5] it was 101%; in test [6] it was 72%. For the same molecule, the residual activity in test [7] came to 81%; in test [8] it was 91%; in [9] it was 87%; in test [10] it was 82%.
`Oc1ccc(Nc2nc(-c3ccc(Cl)cc3)cs2)cc1`: the residual activity was 113% in test [1]; 103% in test [2]; 75% in test [3]; 86% in test [4]; 91% in [5]; 80% in test [6]. Further, the residual activity was determined as 93% in test [7], 113% in [8], 89% in test [9] and 35% in test [10].
For the molecule `COc1cc2ncnc(N3CCN(C(=O)Nc4ccc(Oc5ccccc5)cc4)CC3)c2cc1OC`, the residual activity in [1] is 93%; in test [2] it was 118%; in [3], 56%; in [4] it was 65%; in test [5], 90%; in [6], 71%. Besides, the residual activity in test [7] was determined as 106%; in [8], 111%; in test [9], 78%; in test [10], 79%.
Take `O=C1NC(=O)/C(=C/c2ccc3c(c2)OC(F)(F)O3)S1`: the residual activity in [1] stood at 125%; in test [2], 65%; in test [3], 56%; in [4] it was 35%; in test [5] it was 117%; in [6] it was 99%. Moreover, the residual activity in test [7] worked out at 125%; in [8], 103%; in [9], 99%; in test [10], 109%.
Take `COc1ccc(C(=O)Nc2sc3c(c2C(N)=O)CCCC3)cc1OC`: the residual activity was 99% in [1]; 103% in [2]; 111% in test [3]; 93% in test [4]; 94% in test [5]; 97% in test [6]. In addition, the residual activity came out at 118% in test [7], 99% in test [8], 93% in [9] and 100% in [10].
